Assay results taken from PubChem BioAssay AID602330 (Sanford-Burnham Center for Chemical Genomics, 2012).
Hit rate of the full screen: of about 1,900 compounds, about 85 (4%) were called active. Only a sample is shown. A number with no mark means an inactive call. Rule as the data show it: active = inhibition above about 40%; inactive = the rest.

Each molecule was assayed against 72 kDa type IV collagenase (Homo sapiens) (UniProt P08253) (assay: inhibitors of human MMP-2 protease – biochemical, fluorescence, single concentration, counter-screen for RPN11 inhibitor project, confirmation (AID 602330;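 also: human MMP-2 activated beforehand with APMA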)). Settings: recombinant MMP-2, FRET peptide cleavage fluorescence; at 20 µM; hits give high values.
Chain of 72 kDa type IV collagenase (Homo sapiens) (P08253 whole entry, looked up): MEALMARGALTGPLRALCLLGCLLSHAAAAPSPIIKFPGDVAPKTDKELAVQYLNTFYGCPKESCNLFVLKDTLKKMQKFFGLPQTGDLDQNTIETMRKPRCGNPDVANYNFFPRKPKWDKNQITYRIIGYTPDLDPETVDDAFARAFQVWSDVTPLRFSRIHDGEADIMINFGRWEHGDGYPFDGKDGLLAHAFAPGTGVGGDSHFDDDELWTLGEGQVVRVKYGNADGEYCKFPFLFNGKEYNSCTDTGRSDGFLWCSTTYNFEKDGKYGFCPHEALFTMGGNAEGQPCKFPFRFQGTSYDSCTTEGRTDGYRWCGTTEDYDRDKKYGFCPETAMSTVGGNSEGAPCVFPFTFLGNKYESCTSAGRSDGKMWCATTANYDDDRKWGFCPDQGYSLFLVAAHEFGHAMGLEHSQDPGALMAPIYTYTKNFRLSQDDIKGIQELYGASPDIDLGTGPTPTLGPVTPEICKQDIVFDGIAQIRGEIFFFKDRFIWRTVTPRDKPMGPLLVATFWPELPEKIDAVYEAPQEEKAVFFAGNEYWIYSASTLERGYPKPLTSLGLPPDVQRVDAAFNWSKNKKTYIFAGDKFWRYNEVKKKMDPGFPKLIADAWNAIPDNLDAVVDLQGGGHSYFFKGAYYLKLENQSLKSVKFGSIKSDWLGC

SMILES	inhibition
CCOc1ccc(-n2c(O)c(/C=N/c3ccnn3Cc3ccncc3)c3ccccc3c2=O)cc1	1.46%
COc1ccc(CNC(=O)c2nnn(CC(=O)Nc3cc(C)cc(C)c3)c2N)cc1	5.49%
CCc1ccc(-c2cc(C(=O)NCc3ccco3)c3ccccc3n2)s1	-10.6%
CC(C)Oc1ccc(/C=C(\NC(=O)/C=C/c2ccco2)C(=O)NCCc2nc3ccccc3[nH]2)cc1	-12%
Cc1sc2nc(COC(=O)C(NC(=O)c3ccc(Cl)cc3Cl)C(C)C)[nH]c(=O)c2c1C (stereo not drawn)	-38.9%
CC(=O)/C(=N\Nc1ccc(Cl)cc1Cl)Sc1cccc2cccnc12	-27.9%
CCOc1ccc(NC(=O)c2ccc(NC(=O)COC(=O)c3ccc(NC(=O)CC#N)cc3)cc2)cc1	10.8%
O=C(CCS(=O)(=O)c1cccc2nonc12)NCCc1ccccc1Cl	-10.6%
CCC(C)Cn1c(O)cc2nn(-c3nc4ccccc4s3)c(=O)c-2c1C (stereo not drawn)	-2.01%
O=C1NC(=O)C2C1C(c1ccc([N+](=O)[O-])cc1)=NN2Cc1ccccc1 (stereo not drawn)	-11.1%
CC(=O)Nc1ccccc1Sc1ccc2c3c(cccc13)C(=O)N(c1ccc(C)cc1)C2=O	-23%
CCOc1ccc(-n2c(O)c(/C=N/Nc3nnc(C)c(=O)[nH]3)c3ccccc3c2=O)cc1	-6.64%
Cc1ccc(Nc2nc(Cl)c(C=O)s2)cc1	-10.8%
COc1cc(/C=C2/SC(=S)N(Cc3ccccc3)C2=O)cc(OC)c1O	-7.17%
C=CCn1c(SCC(=O)NCc2ccccc2)nnc1-c1cc(Br)ccc1O	-13%
CC(C)Cn1c(CCC(=O)O)ccc1-c1cccs1	-47.9%
CCN1CCCC1CNC(=O)c1cc2c(=O)n(C)c3ccccc3c2n1C (stereo not drawn)	5.3%
C=CC1=C(C(=O)O)N2C(=O)[C@@H](NC(=O)/C(=N/OCC(=O)O)c3csc(N)n3)[C@H]2SC1	35.4%
NC(N)=N/N=C/c1ccc(OCc2ccc(Cl)cc2Cl)cc1	9.75%
O=C(O)c1ccc(NN=CC2=C(N3CCOCC3)/C(=C/c3ccccc3)CC2)cc1	-0.54%

SMILES	inhibition
Cc1cccc(OCc2nnc(SCc3nc4cc(C(F)(F)F)ccc4c(=O)[nH]3)o2)c1	18.2%
Nc1nonc1-n1nnc(C(=O)N/N=C/c2cc(Br)ccc2O)c1CSC1=NCCS1	-8.38%
CN(C)CCOC1c2ccccc2-c2ccccc21	-31.6%
Cc1ccc(NC(=O)c2c(NC(=O)CCC(=O)O)sc3c2CCCCC3)cc1	20.7%
O=C(CSc1cccc2cccnc12)N/N=C/c1cccnc1	-15.4%
CCCCCCCCCCOC(=O)Cn1c(COc2cccc(OC)c2)[n+](C)c2ccccc21	-10.1%
CCN(CC)C(=O)CSc1nc2ccccc2n1CC(=O)N1CCN(c2ccccc2OC)CC1	8.93%
Cc1ccc(N=Cc2c(O)cc(C)oc2=O)c(C)c1	-22.6%
COc1ccc2[nH]c(=O)c(-c3noc(-c4ccc(F)cc4)n3)cc2c1	-20.1%
COc1cccc(/C=C(/CC(=O)Nc2ccc(N3CCOCC3)cc2)c2nc3ccccc3s2)c1	30.2%
COc1ccc(Cl)cc1NC(=O)CCS(=O)(=O)c1ccc(Br)cc1	-0.68%
COc1cccc(-c2nn(-c3ccccc3)cc2/C=C(\C#N)C(=O)NCCCn2ccnc2)c1	-13.9%
COc1ccc(NC(=O)Cn2c(-c3ccc(OC)cc3)cn(-c3ccc(C)cc3)c2=O)cc1	-12.7%
CSC1=N/C(=C\C=C\c2cccs2)C(=O)S1	10%
COC(=O)c1ccc(OCC(=O)NC(C)(C)C)cc1	6.02%
N#Cc1c(-c2cccs2)nc(SCC(=O)c2ccc(Br)cc2)[nH]c1=O	47% (active)
CCNCc1cc2cc(C)ccc2[nH]c1=O	-21.9%
O=C(COc1cccc(F)c1)Oc1ccc(C(=O)c2ccccc2)cc1	8.62%
Cc1cc(/C=N/Nc2ccc([N+](=O)[O-])cn2)c(C)n1-c1cccc(C(=O)O)c1	-54.4%
COc1ccc(-n2c(SCC(=O)Nc3sc4c(c3C#N)CCCC4)nnc2-c2ccc(O)cc2)cc1	-2.87%

SMILES	inhibition
COc1cccc(NC(=O)C(C)Oc2ccccc2)c1 (stereo not drawn)	-39.6%
CC(C)(C)NC(=O)CSC(=Nc1ccccc1F)NC#N	-28.4%
O=C(CSc1nc2ccccc2c(=O)[nH]1)Nc1nc(-c2ccc(Br)cc2)cs1	51.9% (active)
CS(=O)(=O)c1ccc2c(c1)SC1=NC(=O)/C(=C/c3ccco3)C(=N)N12	13%
Cc1ccc(Nc2ccccc2N)cc1	-13.4%
CCCOc1ccc(Cn2c(O)cc(=O)[nH]c2=O)cc1	-16.6%
Cc1nc2ccccc2n1C(=O)N1CCOCC1	-8.73%
Cc1ccc(NC(=O)CN2CCc3ccccc3C2)cc1	-29.5%
Cc1ccc(-c2nnc(-c3ccc(NC(=O)c4cccs4)cc3)o2)cc1	-49.7%
Cc1nc2ccc(C(=O)N3CCSCC3)cc2s1	-42.3%
Oc1c(CN2CCCC2)cc(COCc2ccccc2)c2cccnc12	14.7%
C/C(=N/Nc1nc(-c2ccccc2)c(CC(=O)O)s1)c1ccccc1	4.1%
Cc1cc(OCC(=O)Nc2nccs2)c2c(C)c(C)c(=O)oc2c1	0.79%
CC(=O)c1sc(N/N=C/c2ccc(C(C)C)cc2)nc1C	20.1%
Cc1ccc2cc(C#N)c(NCCNC(=S)NCCCN3CCOCC3)nc2c1	-15%
CCC/C=C(\CCC)C(NC(=O)Cc1ccccc1)c1ccc(C(=O)OC)cc1 (stereo not drawn)	-6.21%
CCN1CCN(c2cc3nc(C)n(Cc4ccccc4)c(=O)c3cc2NC(=O)c2ccccc2F)CC1	-12.5%
COc1ccc(CC(=O)Nc2ccc(-c3nnc(-c4ccc(C)cc4)o3)cc2)cc1	-21.6%
